LASV entry inh = inhibitors of Lassa virus binding or cell entry. Lassa virus pseudotype entry inhibition, cell reporter. Potency, µM (highest dose often 37.9 µM), for inactives: top-dose activity change, negative = inhibition, actives largely listed as inhibitors. 300,000 tested, 1.2% active; calls by dose curve; tested in HEK293 cells; also: potency is read from the fitted curve at half-maximal effect; % is scaled to controls: 0 for no effect and ±100 for the full control effect; nearly all actives have a fitted effect of over 50% in size
CHX counter = counter-screen hit for Shiga toxin inhibitors, cycloheximide; cell reporter, cycloheximide protein synthesis inhibition counterscreen; max response, %; 300,000 tested, 12% active; AID 2314; in the data active = max response mostly above about 13%, no sharp cut-off; inactive = mostly below about 14%; also: read at 38.3 µM for the half of the compounds with a filed dose; 0% is about no effect
Pf growth 96h = P. falciparum growth inhibition at 96 hour, primary screen for plastid delayed-death inhibitors; 320,000 tested, 6.9% active; Potency, µM (top dose mostly 28.7 µM), without a hit: at the highest dose activity change, negative = inhibition, hits mostly inhibitors; P. falciparum luciferase reporter growth, 96 h; also: potency is read from the fitted curve at half-maximal effect; % is scaled to controls: 0 for no effect and ±100 for the full control effect
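Plates of compound plus infected erythrocytes (2% hematocrit, 0.05% parasitemia final) incubate 96 hours, 37 C, 5% CO2. Detection reagent added; reduced luminescence from the parasites' luciferase reporter flags inhibition.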
Shiga toxin inh = inhibitors of Shiga toxin in Vero cells. Vero cells, Shiga toxin protein synthesis inhibition reporter. inhibition, % at 38.7 µM. 290,000 tested, 9.2% active. AID 2315; in the data active = inhibition mostly above about 28%, no sharp cut-off; inactive = mostly below about 43%; also: 0% is about no effect
Pf growth 48h = P. falciparum growth inhibition at 48 hours (one generation); P. falciparum luciferase growth in erythrocytes, 48 h; Potency, µM (series often up to 28.7 µM), for inactives: at the top dose activity change, negative = inhibition, most hits filed as inhibitors; 310,000 tested, 5.9% active; also: potency is read from the fitted curve at half-maximal effect; % is scaled to controls: 0 for no effect and ±100 for the full control effect
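Here the parasites carry a stable luciferase gene and grow inside erythrocytes in Albumax-based RPMI medium with compound for one erythrocytic cycle. Activity is scored as loss of luminescent signal.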
Marburg entry inh = inhibitors of Marburg virus binding or cell entry. Marburg virus pseudotyped entry inhibition, cell reporter. Potency, µM (top dose mostly 37.8 µM), for inactives: top-dose activity change, negative = inhibition, most hits filed as inhibitors. 300,000 tested, 1.8% active; calls by dose curve; tested in HEK293 cells; also: potency is read from the fitted curve at half-maximal effect; % is scaled to controls: 0 for no effect and ±100 for the full control effect
* marks the source's active call; other numbers are inactive results; i = inactive; ? = inconclusive; / = no result given; + = active, no number; [ ] = another dose, or the depositor's remark. Only some compounds are listed: those with a hit (about 19% of all), similar ones and a draw of the others. Unless noted, calls follow the shape of the dose curve; as a rule, active = well fitted inhibition curve with a large enough effect; inconclusive = small, poorly fitted or top-dose-only effect, or another doubt; inactive = no such curve, though single readings can be large or run the other way.

SMILES	LASV entry inh	CHX counter	Pf growth 96h	Shiga toxin inh	Pf growth 48h	Marburg entry inh
NC(=O)Cn1c(=O)n(CCCCCC(=O)NCc2ccccc2)c(=O)c2sccc21	5.3%[46.1 µM]	/	/	/	/	-7.3%[46.1 µM]
CCCC1CCc2c(sc(NC(=O)OCC)c2C#N)C1 (centres undefined)	-25.1%	10.6	11.7µM*	33.4	-26.6%	?
CO[C@H](C(=O)[C@@H](O)[C@@H](C)O)C1Cc2cc3cc(O[C@H]4C[C@@H](O[C@H]5C[C@@H](O)[C@H](O)[C@@H](C)O5)[C@@H](O)[C@@H](C)O4)c(C)c(O)c3c(O)c2C(=O)[C@H]1O[C@H]1C[C@@H](O[C@H]2C[C@@H](O[C@H]3C[C@](C)(O)[C@H](O)[C@@H](C)O3)[C@H](O)[C@@H](C)O2)[C@H](O)[C@@H](C)O1 (some centres undefined)	/	/	0.0338µM*	/	0.0478µM*	/
CCOc1ccc(C(=O)NC(C(=O)NCCc2ccc(S(N)(=O)=O)cc2)C(C)C)cc1 (centres undefined)	-27.0%	-2.6	7.2%	-7.9	9.8%	?
CCc1cc(Cn2nc(-c3ccccc3)cc2C(=O)O)on1	/	/	-10.0%	/	-1.5%	/
O=C(N/N=C/c1ccccc1OCC(=O)N1CCCC1)C(=O)Nc1ccccc1F	?	33.1*	47.8%	+	47.9%	-3.3%
Nc1nc(OCC(F)(F)F)cc(Oc2ccccc2F)n1	2.8%	22.0*	23.3%	80.0*	3.7%	6.4%
COc1ccc(-c2nc3n(n2)C(c2ccncc2)C(C(N)=O)=C(C)N3)cc1 (centres undefined)	1.9%	-2.2	?	-6.5	-2.9%	6.6%
Cc1ccc(-c2csc(NC(=O)CSC3=NCCS3)n2)cc1	-16.9%	49.8*	262.8%	69.1*	51.9%	-6.3%
O=C(CN(c1ccc(F)cc1)S(=O)(=O)c1ccc2c(c1)OCCO2)NCc1ccccc1	?	-3.1	?	21.3	/	-2.3%
CCc1cc(=O)oc2cc3oc(C)c(C)c3cc12	?	-1.6	?	9.4	?	-0.3%
CCOC(=O)NN=C1C[C@@H](O)[C@@H](O)[C@@H]2[C@H]3C(=O)N([C@@H](C)c4ccccc4)C(=O)[C@@H]3CC[C@H]12	/	/	/	/	/	9.5%[14.2 µM]
CCc1sc(C(=O)Nc2ncccc2C)cc1C	-9.2%	41.5*	-14.9%	54.7	44.5%	7.1%[46.1 µM]
CC1C(=O)N2CCCc3cc(NS(=O)(=O)c4ccc([N+](=O)[O-])cc4)cc1c32 (centres undefined)	-20.4%	/	?	/	?	27.8%
Cc1ccc(-n2c(/C=C/c3ccccc3)nc3ccccc3c2=O)cc1C	-4.5%[46.1 µM]	/	/	/	/	/
Cc1ccc(OCc2nc(-c3cccs3)no2)c([N+](=O)[O-])c1	?	45.5*	?	99.7*	309.1%	?
O=C(NCC1CCNCC1)c1ccncc1	-0.2%	-9.4	/	12.1	3.7%	1.4%
COc1ccc(C(=O)N2CCCC(N3CCN(c4ccccc4F)CC3)C2)c(OC)n1 (centres undefined)	/	-0.8	13.1µM*	1.8	-2.6%	/
O=C1OC(N2C(=O)CC[C@H]2C(=O)Nc2cccc(F)c2)c2ccccc21 (some centres undefined)	/	-1.3	-5.6%	-7.6	30.1%	/
COCC(C)n1c(C)cc(C(=O)COC(=O)CNC(=O)c2ccccc2)c1C (centres undefined)	3.5%	53.3*	36.2%	86.2*	29.9%	54.3%
Cc1[nH]c2ccccc2c1SCC(=O)N1CCCc2ccccc21	/	-4.0	?	-6.9	-30.1%	/
COc1ccccc1N1CCN(C2CCCN(C(=O)c3snnc3C)C2)CC1 (centres undefined)	/	-10.9	13.1µM*	-8.2	-0.4%	/
N=C(N)SCc1ccccc1Cl	-8.0%	-1.1	?	-3.6	?	8.2µM*
CC1CC(C)CN(CCCSc2ccccc2)C1 (centres undefined)	?	5.2	-62.6%	14.2	?	2.91µM*
CC1(C)CN(c2ccccc2)N(Cc2ccc(F)cc2)C1=O	-17.4%	-0.4	-2.6%	-9.6	?	0.9%
SMILES	LASV entry inh	CHX counter	Pf growth 96h	Shiga toxin inh	Pf growth 48h	Marburg entry inh
O=c1[nH]nc(Cc2ccc3ccccc3n2)c2ccccc12	27.4%	28.3*	74.3%	35.8*	94.4%	1.1%
O=C(c1cc(-c2ccc3c(c2)OCO3)on1)N1CCN(c2ccc(F)cc2)CC1	-10.1%	8.7	-1.0%	8.1	6.4%	-3.4%
COC(=O)c1cccc(S(=O)(=O)N2CCC(NC(=O)NC34CC5CC(CC(C5)C3)C4)CC2)c1	13.0%	-2.0	?	-7.8	-12.6%	15.8%
COc1ccccc1OCc1cc(C(=O)N2CC3C[C@@H]4CC2C[C@H](C3)C4)no1	/	50.8*	11.9%	75.6*	?	/
CC1(C)CC(=O)c2c(O)cc(OCc3ccc(Br)cc3)cc2O1	9.9%	48.6*	75.4%	69.6*	/	?
COC(=O)c1ccc(N2C(=O)CC(N3CCOCC3)C2=O)cc1 (centres undefined)	3.3%	-3.4	-20.0%	-16.3	0.8%	0.4%
Cc1ccc(OCCOc2cccc3ccc(C)nc23)c([N+](=O)[O-])c1	9.9%[46.1 µM]	12.9	?	50.9	?	4.2%[46.1 µM]
Cc1ccc(-c2cnc3n2CCCCC3)cc1	/	2.2	?	14.4	-7.7%	/
Cc1cccc(NC(=O)Nc2ccc(S(N)(=O)=O)cc2)c1	-1.1%[46.1 µM]	13.1	30.3%	17.4	8.8%	6.9%[46.1 µM]
O=C(Nc1ccc(Cl)cc1)C1(S(=O)(=O)c2ccccc2)CC1	3.8%	/	/	/	/	18.6%
Cc1ccc(C23OC(=O)C(C)(C)C2OC(=O)C3(C)C)cc1 (centres undefined)	?	6.9	13.1µM*	-5.4	9.28µM*	7.3%
CCc1ccccc1NC(=O)CCCN1C(=O)COc2ccc(C)cc21	/	/	/	/	/	-19.0%[46.1 µM]
COc1ccc(-n2nnc3c(SCc4ccccc4)ncnc32)cc1	4.5%	2.2	-27.2%	0.7	20.8%	11.2%
CC(=O)c1ccc(NC(=O)Nc2ccc(Cl)cc2)cc1	?	34.2*	?	104.6*	/	?
C=CCOC(=O)C(C#N)c1nc2ccccc2nc1N1CCN(Cc2ccccc2)CC1 (centres undefined)	-1.5%	-4.7	-20.7%	-17.6	?	-13.2%[46.1 µM]
COc1ccc(-c2nnn(CC(=O)N(CCCO)C(C(=O)NC3CCCC3)c3ccncc3)n2)cc1 (centres undefined)	10.6%[46.1 µM]	-7.5	23.5%	11.0	0.5%	?
COc1ccccc1NC(=O)CN1CCN(C2c3ccccc3-c3ccccc32)CC1	?	-3.1	-18.8%	-8.1	13.1µM*	?
Nc1c(C(=O)c2ccc(Cl)cc2)sc2nsc(SCCN3CCOCC3)c12	2.1%	5.8	4.8%	18.6	-8.5%	1.2%[46.1 µM]
O=C1C(Cl)=C(NCCc2ccccc2)C(=O)N1CCc1ccccc1	?	5.7	?	9.1	/	22.4%
CC[C@]12C=CCN3CC[C@@]4(c5ccc(OC)cc5N(C)[C@H]4[C@@](O)(C(=O)OC)[C@@H]1OC(C)=O)C32 (some centres undefined)	/	-6.5	/	-5.7	/	/
Cc1ccc(S(=O)(=O)N(C)c2ccc(C(=O)N(C)Cc3nc4ccccc4c(=O)[nH]3)cc2)cc1	5.8%	/	5.86µM*	/	11.7µM*	?
NS(=O)(=O)c1ccc(CCNc2ccc(C(F)(F)F)cn2)cc1	/	-3.6	30.9%	-5.0	24.6%	-0.6%[46.1 µM]
O=C1Nc2c(c(=O)[nH]c(=O)n2-c2ccccc2)C1(NS(=O)(=O)c1ccc(Cl)cc1)C(F)(F)F (centres undefined)	7.4%[46.1 µM]	/	/	/	/	7.8%[46.1 µM]
CC1CN(C(=O)Nc2ccc3snnc3c2)c2ccccc21 (centres undefined)	/	26.7*	8.9%	36.4*	20.1%	/

Screening data deposited in PubChem BioAssay by National Center for Advancing Translational Sciences (NCATS).
